The campaign covered roughly 21,000 compounds. Fewer than 10 showed an effect of 50% or more. Only a sample is shown. Measured potencies and affinities stand elsewhere.
The compounds below were run on Acinetobacter baumannii. Details: Concentration 300 ug.mL-1; ASSAY_TEST Inhibition of Bacterial Growth; detection method Absorption (OD600); MEDIA CAMHB; plate type 384well; NBS; CORNING #3640; time 18 hr.
`COc1ccc(Cl)cc1NC(=O)NC1CCS(=O)(=O)C1` (stereo not drawn) gave an Inhibition of 6.86%.
`O=C(Nc1ccc(NC(=O)C2CC2)nc1)c1ccsc1` was tested, and the Inhibition was 12.11%.
Work on `COCCOCC(=O)N(C)C(C)c1ccncn1` (stereo not drawn) yielded an Inhibition of 0.44%.
In the case of `CCN(C(=O)CN1CCNC(=O)C1)c1ccc(F)cc1`, the Inhibition is reported as 7.47%.
With `CNC[C@@H]1C[C@@H](O)CN1` the Inhibition was 4.99%.
Compound `CC(C)c1noc(CN2CCSCC2)n1` has an Inhibition of 17.17%.
In the case of `Cc1ccc(C(CN)N2CCOCC2)o1` (stereo not drawn), the Inhibition is reported as 1.38%.
In the case of `CCc1nc(CNCC2CCN(CCO)CC2)no1`, the Inhibition is reported as 11.72%.
Compound `CCN(CC)C(C)CNC(=O)c1csc(NC(C)=O)n1` (stereo not drawn) has an Inhibition of 5.75%.
With `COCC(=O)Nc1ccc(-n2cccn2)nc1` the Inhibition was -2.46%.
Work on `CCC(C)(CO)NC(=O)c1sc(COC)nc1C` (stereo not drawn) yielded an Inhibition of 6.56%.
Work on `CCC(N)C(=O)N1CCOCC1` (stereo not drawn) yielded an Inhibition of 3.92%.
`CC[C@H](N)C(=O)N1CC(Oc2c(C)cccc2C)C1` gave an Inhibition of 6.21%.
`O=C(NC1CCCOC1)c1ccc2c(c1)OCCO2` (stereo not drawn) was tested, and the Inhibition was 9.3%.
For `CCCN1CCC(N2CCC(C(N)=O)CC2)CC1`, the Inhibition was -0.38%.
With `NC1CCN(Cc2ccc(F)c(F)c2)CC1` the Inhibition was 10.51%.
`COc1cn(-c2ccccc2)nc1C(=O)NCC(C)C` showed an Inhibition of 12.56%.
Compound `c1cncc(N2CCCCC2)c1` has an Inhibition of 8.5%.
With `Cc1cc(CN)n(C)n1` the Inhibition was 8.01%.
`Cc1nc(CC(=O)NCC(C)n2ccnc2)cs1` (stereo not drawn) showed an Inhibition of 5.87%.
For `CCc1noc(C(C)NC(=O)c2cccnc2C)n1` (stereo not drawn), the Inhibition was 6.44%.
`COc1c(F)cccc1CN1C[C@H](O)[C@@H](N(C)C)C1` gave an Inhibition of 9.85%.
For `CC(C)(C)OC(=O)c1ncccc1N`, the Inhibition was 5.28%.
In the case of `CCC(=O)c1ccc(CN)cc1`, the Inhibition is reported as 12.11%.
Work on `CSCC(=O)Nc1ccc(C(=O)NCC(F)(F)F)cc1` yielded an Inhibition of 10.77%.
`CC(=O)N1CCN(CCNC(=O)c2cc(Br)c[nH]2)CC1` was tested, and the Inhibition was 4.86%.
Work on `CNC(=O)C(C)(C)Oc1cccc(Cl)c1` yielded an Inhibition of 6.59%.
`O=C(C1CCC1)N(Cc1ccccn1)C1CC1` gave an Inhibition of 0.99%.
`Cc1nccn1CC(=O)Nc1ccnn1C` was tested, and the Inhibition was 1.95%.
`CN(C)c1cc(CN)ccn1` was tested, and the Inhibition was 11.49%.
In the case of `CCn1nc(C)cc1C(=O)NCCCc1cccnc1`, the Inhibition is reported as 7.13%.
For `O=C1CC(C(=O)N2CCCC3(CCCCC3)C2)CCN1` (stereo not drawn), the Inhibition was 7.27%.
In the case of `CCN(C)CCNC(=O)c1ccncc1I`, the Inhibition is reported as 5.97%.
With `O=C(c1ccco1)N1C[C@H](O)[C@@H](N2CCCCC2)C1` the Inhibition was 9.48%.
Work on `CNC(=O)c1cnc(OCC(F)(F)F)c(Cl)c1` yielded an Inhibition of 1.45%.
Work on `CC(=O)N(C1CC1)C(C)c1ccccn1` (stereo not drawn) yielded an Inhibition of 3.11%.
`O=C1NCCCCC1NS(=O)(=O)N1CCOCC1` (stereo not drawn) was tested, and the Inhibition was 3.3%.
Work on `CCn1cc(NC(=O)C(C)n2cccn2)cn1` (stereo not drawn) yielded an Inhibition of 0.68%.
For `CN(c1cccc(C(N)=O)c1)S(=O)(=O)c1ccccc1`, the Inhibition was 7.68%.
`COc1cccc(NC(=O)NCC2CCN(C)CC2)c1` was tested, and the Inhibition was 9.08%.
`Cc1cnccc1CN` was tested, and the Inhibition was 5.52%.
Compound `CN(Cc1nc(-c2ccc(F)cc2)cs1)CC(O)CO` (stereo not drawn) has an Inhibition of 8.94%.
`CC(C)CN1CC(CN)OC1=O` (stereo not drawn) gave an Inhibition of 2.13%.
Compound `O=C(CCN1CCc2[nH]cnc2C1)NCc1cccs1` has an Inhibition of -3.55%.
`CCNS(=O)(=O)C1CCN(Cc2cc(F)cc(F)c2)C1` (stereo not drawn) was tested, and the Inhibition was -0.23%.
Compound `C1CC(C2CCOC2)CCN1` (stereo not drawn) has an Inhibition of 9.96%.
`CCS(=O)(=O)CCN(C)CCOc1cccc(C#N)c1` showed an Inhibition of 3.26%.
For `CC(N)c1nc2ccccc2n1C` (stereo not drawn), the Inhibition was -1.51%.
Compound `CCC(=O)NCCc1noc(COC)n1` has an Inhibition of 8.83%.
`CCOc1cccc(C(C)NC(=O)CNC(C)=O)c1` (stereo not drawn) was tested, and the Inhibition was 8.25%.
Work on `CCC(=O)N1CCN(C(=O)CC2CCCCC2)CC1` yielded an Inhibition of 6.05%.
With `CC1Cc2ccccc2N1CCN` (stereo not drawn) the Inhibition was 14.26%.
`O=C1Nc2ccccc2C1C1CCNCC1` (stereo not drawn) was tested, and the Inhibition was 10.09%.
For `Cc1cc(C)cc(OCC(=O)N2CCN[C@H](C)C2)c1`, the Inhibition was 8.4%.
For `CC1=C(c2ccco2)CN(CC(N)=O)CC1`, the Inhibition was 3.95%.
`O=C(Nc1cncc(Br)c1Cl)N1CCC(O)C1` (stereo not drawn) was tested, and the Inhibition was -0.64%.
For `NCc1cccc(N2CC=CC2)c1`, the Inhibition was 6.5%.
`O=C(CCN1CCOCC1)Nc1cccc(Cl)c1` gave an Inhibition of 5.94%.
Work on `O=C(Cn1ccnc1)Nc1ccc(OC(F)F)cc1` yielded an Inhibition of 8%.
For `CNC(=O)CSc1nnc(C2CC2)n1C`, the Inhibition was 5.97%.
`CC(=O)c1c(C)[nH]c(C(=O)OCC(=O)N(C)C)c1C` was tested, and the Inhibition was 5.39%.
`NCc1ccc(-c2ccccc2)o1` showed an Inhibition of 16.01%.
In the case of `CC(C)CCNC(=O)Nc1c[nH]c(=O)[nH]c1=O`, the Inhibition is reported as 6.3%.
In the case of `CCCNC(=O)Cn1ccnc1SC`, the Inhibition is reported as 10.93%.
`CNC(=O)c1cccc(CN)n1` gave an Inhibition of 9.63%.
In the case of `CN(C)[C@H]1CN(C(=O)c2ccncc2)C[C@@H]1C1CC1`, the Inhibition is reported as 10.19%.
`CCn1cnnc1CC1CCCNC1` (stereo not drawn) gave an Inhibition of 9.33%.
In the case of `Cc1ccc(OC2CCN(C(=O)[C@@H](C)N)CC2)cc1`, the Inhibition is reported as 3.78%.
Compound `CN[C@@H](C)C(=O)N1CC(Oc2ccccc2OC)C1` has an Inhibition of -2.39%.
For `CC(C)NC(=O)C(C)N` (stereo not drawn), the Inhibition was 9.53%.
`NC(c1ccc(Cl)cc1)c1ncon1` (stereo not drawn) showed an Inhibition of 6.75%.
Work on `O=C(Cn1ccc(=O)[nH]c1=O)NCc1cccnc1` yielded an Inhibition of 6.41%.
`CCOc1cc(C)ccc1CN` gave an Inhibition of 7.86%.
In the case of `c1ncn(-c2ccc(NCC3CCOCC3)cc2)n1`, the Inhibition is reported as 5.37%.
Compound `Cc1nn(C)c2nc(NCCC(=O)N3CCCC3)sc12` has an Inhibition of 3.37%.
Work on `CNC(=O)[C@H]1CC[C@H](CNC(=O)c2cn[nH]c2)CC1` yielded an Inhibition of 6.17%.
For `CC(C)C(=O)N1CCC(N)C1` (stereo not drawn), the Inhibition was 3.38%.
Work on `Cc1nc(CN(C)C(=O)NCc2ccccc2)no1` yielded an Inhibition of 6.9%.
`CC(C)(C)OC(=O)N1CC(O)C1` showed an Inhibition of 5.37%.
`COC(=O)c1ccc(NC(=O)N2CCOC(C)C2)cc1` (stereo not drawn) was tested, and the Inhibition was 6.27%.
Compound `CSc1ccc(OCCN(C)CC(N)=O)cc1` has an Inhibition of 7.33%.
Work on `CCOC(=O)c1csc(CNC(=O)c2ccc(C)o2)n1` yielded an Inhibition of 0.25%.
Compound `CN(CCN1CCCC1=O)C(=O)c1ccc(Br)cc1O` has an Inhibition of 1.38%.
With `CN[C@@H](CC(C)C)C(=O)NCCCc1csc(N)n1` the Inhibition was -8.08%.
In the case of `COCC(=O)N1CCN(Cc2csc(C)n2)CC1`, the Inhibition is reported as 2.61%.
For `CCC(NC(=O)C1CC1)(C(N)=O)C(C)C` (stereo not drawn), the Inhibition was 2.37%.
For `Cc1cccc(NC(=O)C2COCCO2)c1` (stereo not drawn), the Inhibition was 1.93%.
`CC(=O)N1CCCC(C(=O)NCCc2nnc(C)s2)C1` (stereo not drawn) showed an Inhibition of 6.35%.
`O=C(OCCC1CCCO1)c1ccncc1` (stereo not drawn) was tested, and the Inhibition was -0.58%.
`O=C(CCC(F)(F)F)N[C@H]1CCCNC1` was tested, and the Inhibition was 10.33%.
Compound `CC(=O)N(C)CC(=O)Nc1ccccc1N1CCCC1` has an Inhibition of 8.57%.
Compound `CN(C)c1nccc(N(C)CCn2cccn2)n1` has an Inhibition of 7.7%.
For `CCN(C(=O)c1ccc(-c2ccco2)[nH]c1=O)C1CC1`, the Inhibition was 3.27%.
For `COCC(=O)Nc1ccc(OCc2ccccn2)cc1`, the Inhibition was 4.72%.
Compound `COc1ccc(OCCN2CCNCC2)cc1` has an Inhibition of 8.28%.
`CC(=O)NC(C(=O)N1CCSCC1)C(C)C` (stereo not drawn) gave an Inhibition of 3.97%.
`CC(C)Oc1ncc(C(=O)N2CCC(O)CC2)cc1Cl` was tested, and the Inhibition was 1.14%.
`C[C@H](N)c1cccc(OCCN(C)C)c1` gave an Inhibition of 5.56%.
Work on `C[C@@H]1CN(CCC(=O)NC2CCCC2)CC[C@]1(C)O` yielded an Inhibition of 3.95%.
For `O=S(=O)(CCN1CCN(c2nccs2)CC1)C(F)(F)F`, the Inhibition was 11.95%.
Work on `CS(=O)(=O)C[C@H]1CCCN1` yielded an Inhibition of 4.73%.
`CN(C(=O)c1ccc2c(c1)NC(=O)CS2)C1CCCC1` showed an Inhibition of 10.76%.
Work on `CN(C(=O)CCn1cccn1)C1CCS(=O)(=O)C1` (stereo not drawn) yielded an Inhibition of 0.97%.
Compound `NCCNS(=O)(=O)c1ccc(F)cc1C(F)(F)F` has an Inhibition of 9.19%.
Compound `CCn1cc(Br)c(C(C)=O)n1` has an Inhibition of 15.72%.
With `CCc1nccn1CCNC(=O)Cc1nonc1C` the Inhibition was 6.19%.
`O=C(Nc1ncccc1O)c1cnns1` showed an Inhibition of 5.13%.
In the case of `CN(C)CC[C@H](O)c1cccs1`, the Inhibition is reported as 11.43%.
For `Cc1occc1C(=O)N1CCC(NC(=O)C2CC2)CC1`, the Inhibition was 4.82%.
Compound `CC(=O)c1cccc(COC(=O)c2cccnc2)c1` has an Inhibition of 12%.
In the case of `CC(C)c1noc(CN(C)C(=O)C2=NNC(=O)CC2)n1`, the Inhibition is reported as -1.48%.
`CSCC(=O)N1CCN(S(=O)(=O)N2CCOCC2)CC1` showed an Inhibition of -0.38%.
`CCSc1nccc(N)n1` showed an Inhibition of 18.01%.
With `CS(=O)(=O)NCCc1nc2c(s1)CCCC2` the Inhibition was 6.5%.
With `CNC(=O)c1cccc(NCc2cccnc2)n1` the Inhibition was 1.67%.
With `CCN(C(=O)C(C)O)C1CCCCC1` (stereo not drawn) the Inhibition was 7.15%.
`CN(Cc1ccc(Oc2ccccc2)cc1)C(=O)CN` gave an Inhibition of 13.35%.
Work on `Cn1cc(S(=O)(=O)NCc2ccco2)cn1` yielded an Inhibition of -0.88%.
`O=C1CCCc2sccc2N1` showed an Inhibition of 14.86%.
`CCCS(=O)(=O)N1C[C@@H](CN(C)CCO)[C@@H](CO)C1` was tested, and the Inhibition was 1.24%.
Compound `CNC(=O)c1ccc(CNC(=O)c2ccoc2C)cc1` has an Inhibition of 5.87%.
Work on `COc1ccc(NC2CC(=O)N(C)C2=O)cc1OC` (stereo not drawn) yielded an Inhibition of 5.58%.
In the case of `CCN1CCCC1CNC(=O)c1csc(NC(C)=O)n1` (stereo not drawn), the Inhibition is reported as -0.07%.
`NCC(=O)NCCN1CCCCC1` gave an Inhibition of 9.69%.
`CCn1nnnc1NCc1sccc1C` was tested, and the Inhibition was 11.07%.
`CCOc1ncccc1C(=O)OC(C)C(=O)NC1CC1` (stereo not drawn) was tested, and the Inhibition was 0.66%.
`O=C(Nc1cccc(Cl)c1Cl)C1CCS(=O)(=O)C1` (stereo not drawn) was tested, and the Inhibition was -2.85%.
Compound `CC(=O)c1cc[nH]c(=O)c1` has an Inhibition of 3.77%.
`O=C(CNC1CC1)NC[C@H]1CCc2ccccc2O1` was tested, and the Inhibition was 0.42%.
`Cc1ccc(CN(C)CC(=O)NCCC#N)o1` gave an Inhibition of 4.14%.
Compound `COc1ccc(CC(=O)NCC(C)C)c(OC)c1` has an Inhibition of 9.02%.
Compound `CCCn1nnnc1CSCc1ccccn1` has an Inhibition of 1.73%.
`CCCOc1ccc2c(c1)CCN(C(=O)C(C)N)C2` (stereo not drawn) showed an Inhibition of 14.38%.

— ChEMBL document CHEMBL4513160, “CO-ADD screening of MMV (CH) - Small Polar Library”
